# JMJD2A Tudor – JMJD2A Tudor domain (human) inhibition. O75164. AlphaScreen JMJD2A-Tudor / H3K4me3 peptide binding. Potency, µM (highest dose often 114 µM), hits mostly inhibitors. actives 4.4% (n = 390,000). AID 504339; further: nearly all actives have a fitted effect of over 50% in size
# BAZ2B block – inhibitors of human BAZ2B bromodomain. Q9UIF8. AlphaScreen BAZ2B-H3K14Ac peptide displacement. Potency, µM (titrated, usually from 114 µM), usual class: inhibitors. actives 4.4% (n = 360,000). AID 504333; further: nearly all actives have a fitted effect of over 60% in size
#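 BAZ2B (50 nM) with biotin-H3(5-23)K14Ac peptide (50 nM) in PBS pH 7.4, 0.01% Tween-20, preformed 30 min, then compound 30 min at room temperature; top concentration 110uM. AlphaScreen streptavidin donor/nickel chelate acceptor beads (10 ug/mL final), 20 min dark, signal read.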
# L3MBTL1 block – blocks human L3MBTL1. Q9Y468. AID 485360. Potency, µM (doses to about 57.1 µM), hits mostly inhibitors. AlphaScreen L3MBTL1–H3K9me1 peptide binding. actives 0.66% (n = 230,000); further: nearly all actives have a fitted effect of over 60% in size
# Target sequence (Q9Y468 whole entry, looked up): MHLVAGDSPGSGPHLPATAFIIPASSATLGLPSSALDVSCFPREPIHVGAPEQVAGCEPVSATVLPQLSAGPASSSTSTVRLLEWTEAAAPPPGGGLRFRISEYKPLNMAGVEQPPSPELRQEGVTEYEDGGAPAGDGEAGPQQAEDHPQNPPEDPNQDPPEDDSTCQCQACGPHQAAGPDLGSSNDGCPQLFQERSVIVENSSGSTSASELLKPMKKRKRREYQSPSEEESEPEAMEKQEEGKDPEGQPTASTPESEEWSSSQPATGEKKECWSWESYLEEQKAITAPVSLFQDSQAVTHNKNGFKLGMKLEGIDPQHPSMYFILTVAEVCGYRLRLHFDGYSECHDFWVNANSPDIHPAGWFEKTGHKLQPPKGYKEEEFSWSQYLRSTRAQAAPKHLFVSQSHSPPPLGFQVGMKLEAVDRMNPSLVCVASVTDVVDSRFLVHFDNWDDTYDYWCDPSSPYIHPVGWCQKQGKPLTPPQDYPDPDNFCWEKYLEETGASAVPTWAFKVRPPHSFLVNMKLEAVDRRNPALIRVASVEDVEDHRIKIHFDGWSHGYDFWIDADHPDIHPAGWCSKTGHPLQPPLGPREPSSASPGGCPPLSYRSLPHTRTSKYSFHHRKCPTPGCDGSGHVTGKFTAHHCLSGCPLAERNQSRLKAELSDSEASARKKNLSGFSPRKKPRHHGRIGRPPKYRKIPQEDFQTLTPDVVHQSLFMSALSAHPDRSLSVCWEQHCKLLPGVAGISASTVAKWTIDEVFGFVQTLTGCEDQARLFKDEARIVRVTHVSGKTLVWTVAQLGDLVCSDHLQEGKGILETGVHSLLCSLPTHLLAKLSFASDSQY
#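 L3MBTL1 50 nM + b-AHA-H3(1-15)K9me1 75 nM, 30 min RT; compound added, 30 min RT; streptavidin donor/Ni-chelate acceptor beads 10 ug/mL each final, 30 min RT dark; AlphaScreen read.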
# Sfp inh – inhibitors of Bacillus subtilis Sfp phosphopantetheinyl transferase | Potency, µM, most hits filed as inhibitors | actives 3.5% (n = 310,000) | AID 1490 | Q9F4F7 | Biochemical Sfp PPTase activity, qHTS;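 further: the enzyme is Sfp with the accession as filed and its product quenches rhodamine fluorescence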
#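 Fluorescence-quenching assay: 15 nM Sfp-PPTase preincubated 15 min at room temperature with compound, then 5 uM rhodamine-CoA and 12.5 uM BHQ-2-labelled YbbR peptide added. Fluorescence (ex 525/em 598 nm) read at start and after 30 min; difference gives rate.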
# G9a block – inhibitors of human histone lysine methyltransferase G9a | Q96KQ7 | Potency, µM (top dose mostly 102 µM), actives largely listed as inhibitors | actives 8.8% (n = 350,000) | AID 504332 | G9a H3K9 monomethylation, AlphaScreen, 2 h; further: nearly all actives have a fitted effect of over 75% in size
#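 G9a (20 nM) was preincubated 15 min with compound, then reacted 2 h at room temperature with 500 nM biotin-H3K9 peptide and 20 µM SAM. Monomethyl-H3K9 detected by AlphaScreen using anti-H3K9me1 antibody.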
# HP1b binding inh – HP1-beta chromodomain-methylated histone interaction inhibition. AlphaScreen HP1-beta / biotin-H3K9me3 peptide binding. Potency, µM (series often up to 114 µM), most hits filed as inhibitors. actives 0.56% (n = 390,000). AID 540317; further: nearly all actives have a fitted effect of over 70% in size
#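 HP1-beta protein (50 nM final) preincubated 30 min at room temperature with biotinylated H3(1-18)K9me3 peptide (50 nM) in PBS pH 7.4, 0.01% Tween-20, then compound added for 30 min. AlphaScreen streptavidin donor/nickel chelate acceptor beads (10 ug/mL final), 30 min dark, luminescence read.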
# Numbers stand for hits; n = inactive; u = inconclusive; x = no result shown; ! = not active in a repeat; [ ] = dose if it differs, or a comment. Hits are enriched below; roughly 12% of the tested compounds scored in any of these assays. The call rests on the fitted dose curve; in most records, active means well fitted curve in the direction sought with a large enough effect; inconclusive means small, poorly fitted or top-dose-only effect, or another doubt; inactive means no such curve, though single readings can be large; an effect the other way counts as inactive or inconclusive.
SMILES,JMJD2A Tudor,BAZ2B block,L3MBTL1 block,Sfp inh,G9a block,HP1b binding inh
O=c1ncccn1[C@@H]1O[C@H](CO)[C@@H](O)[C@H]1O,x,x,x,n,x,x
CCn1c(CC(=O)Nc2ccc(C)cc2)n[nH]c1=S,3.5µM,u,n,n,5µM,n
Cc1ccc(C(C(=O)NC2CCCCC2)N(Cc2ccccc2)C(=O)Cc2c[nH]c3ccccc23)o1 (centres undefined),u,u,n,n,2.5µM,n
O=C(Nc1cc(Cl)ccc1-n1cncn1)c1cc(F)c(F)c(F)c1F,n,n,n,x,n,n
O=C(Nc1ccc2snnc2c1)Nc1cccc2ccccc12,n[11.4 µM],n,x,n,50µM,n
COc1ccc(NCc2nc3ccccc3n2CCOc2ccccc2)cc1,40µM,18µM,u,n,32µM,n
Cc1cccn2c(=O)c(C=O)c(N3CCN(c4ccc(F)cc4)CC3)nc12,n,u,n,n,n,n
C=C(CO)C1Cc2cc(C(C)=O)ccc2O1 (centres undefined),u,79µM,x,n,n[12.7 µM],n
COc1ccc(/C(O)=C2/C(=O)C(=O)N(CCN(C)C)C2c2ccc(C)cc2)cc1Cl (centres undefined),n,n,n,n,89.1µM,n
COC(=O)C1CCN(C(c2ccccc2Cl)c2sc3nc(-c4ccco4)nn3c2O)CC1 (centres undefined),n,n,x,x,n,n
CCOC(=O)c1c(C)[nH]c(-c2csc(N)n2)c1C,u,u,u,35µM,28µM,u
Cc1ccc(Nc2c(-c3ccc(C)cc3)nc3ccc(C)cn23)cc1,n,n,x,x,n,n
Cc1ccc(CN2CCN(/N=C/c3cccnc3)CC2)cc1,n,n,n,n,n,n
CCC(Cc1ccccc1)NC(=O)/C=C/c1ccco1 (centres undefined),n,n,n[2.29 µM],56.2µM,n[0.501 µM],n
NCCCN(Cc1ccccc1)c1ccc(Br)cn1,n,x,x,x,x,n
CCc1cc(=O)oc2cc(C)c(CN3CCCC3)c(O)c12,20µM,17.8µM,3.98µM,89.1µM,44.7µM,n
O=C(Cn1c(=O)oc2cc(S(=O)(=O)NCc3ccccc3)ccc21)NCc1ccccc1Cl,n,n,x,x,n,n
C#CCN(C)CC/C=C1\c2ccccc2CSc2ccccc21,n[11.4 µM],u,n,n,14µM,n
O=C1NC[C@@H](c2ccccc2)OC(=O)[C@H](Cc2ccc(F)cc2)C/C=C\C[C@@H]1CC(=O)N(CCO)Cc1ccccc1,n,x,n,x,x,n
Cc1ccc(C)c(S(=O)(=O)c2nnn3c2nc(NC2CCCC2)c2sccc23)c1,n,n,x,x,n,n
O=C(CSc1ncc(CO)n1Cc1ccccc1)Nc1ccc(C(F)(F)F)cc1,u,u,x,x,n,n
Cc1cccc(-c2nc3scc(CCNS(=O)(=O)c4ccc(Oc5ccccc5)cc4)n3n2)c1,n,n,x,x,n,n
COc1ccc(N/N=C(\C#N)C(=N)N2CCCCC2)cc1,n,n,n,n,x,n
Cc1cccc(N2CCN(C(=O)CN3C(=O)COc4ccc(S(=O)(=O)N5CCCC5)cc43)CC2C)c1 (centres undefined),n,u,x,x,n,n
Cc1cc(C)n(CC(C)C(=O)O)n1 (centres undefined),n,79µM,n,n,x,n
SMILES,JMJD2A Tudor,BAZ2B block,L3MBTL1 block,Sfp inh,G9a block,HP1b binding inh
CCn1c(/C=C2\C(=O)N(C(C)C)c3ccccc32)nc2ccccc2c1=O,n[11.4 µM],40µM,u,n,n[12.7 µM],n
CCOc1ccc(NC(=S)NC(=O)/C=C/c2ccco2)cc1,n,n,n[2.29 µM],n,n[0.501 µM],n
Cc1noc(NS(=O)(=O)c2ccc(NC(=O)/C=C/c3ccc(Br)cc3)cc2)c1C,n,n,x,n,u,n
O=C(N/N=C\C=C\c1ccco1)c1cncc(Br)c1,n,n,x,40µM,u,n
CC(C)CCN1CN(S(=O)(=O)c2cccs2)c2nc3ccccc3nc21,n,n,x,n,15.8µM,n
Cc1[nH][nH]c(=O)c1C(c1ccc(-c2ccc(Cl)c(Cl)c2)o1)c1c(C)[nH][nH]c1=O,u,u,x,56.2µM,11.2µM,n
CC(C)CSC1=NSC2=NC(=O)/C(=C\c3coc4ccccc4c3=O)C(=N)N12,n,79µM,x,n,79µM,n
O=C(COC(=O)c1ccc(Cl)nc1)Nc1ccc2c(c1)OCCO2,n,n,n,x,n[12.7 µM],n
Cc1cn2c(=O)cc(COC(=O)c3ccc(NC(=O)C(C)Oc4ccccc4)cc3)nc2s1 (centres undefined),n,n,x,x,n,n
CC(=O)Nc1ccc(S(=O)(=O)NC2=C(N3CCN(C)CC3)C(=O)c3ccccc3C2=O)cc1,n,32µM,x,n,50µM,n
COc1ccc(NC(=O)CCc2c(C)nc3c(c2C)c(=O)n(C)c(=O)n3C)c(OC)c1,n,n,x,x,n,n
Cc1ccc(-c2nc(NCc3ccco3)n(C(=O)c3ccco3)n2)cc1,n,n,x,n,n,n
CCC(Sc1nc2ncnc(N)c2[nH]1)C(=O)O (centres undefined),n,n,n,n,39.8µM,n
COc1cccc(/C=N/NC(=S)Nc2cccc(S(=O)(=O)N(C)C)c2)c1,u,u,x,10µM,8.9µM,u
Clc1ccc2nc(CSCc3ccccc3)cn2c1,n,n,n,n,n,n
COc1ccc(C(=O)CC(=O)c2ccccc2)cc1,n,x,x,x,x,n
Cc1ccc(CNC(=O)c2c[nH]n3c(=O)c(Cc4ccc(F)cc4Cl)c(C)nc23)cc1,u,n,x,x,n,n
COc1ccc(Cc2nnc(N/N=C(\C)c3ccccc3)[nH]c2=O)cc1OC,n,35µM,n,n,x,n
COc1cccc(CCc2nnc(N)s2)c1,n,n,n,n,79.4µM,n
CC1Cc2cc(/C(O)=C3/C(=O)C(=O)N(CCCn4ccnc4)C3c3ccncc3)ccc2O1 (centres undefined),n,u,n,n,x,n
CCOC(=O)[C@@H](N)CS,x,x,x,28.2µM,u,x
CCOC(=O)/C(C#N)=N/Nc1c(C)n(C)n(-c2ccccc2)c1=O,n,79µM,x,n,18µM,n
Cc1cccc(N2CCN(CCNC(=O)C3COc4ccccc4C3)CC2)c1C (centres undefined),n,n,x,x,n,n
Cc1nc(-c2ccc(NC(=O)/C=C\C(=O)O)cc2)cs1,u,n,n,n,35.5µM,n
CCNc1nc(NCC)n2c(SCC(=O)Nc3ccc(F)cc3[N+](=O)[O-])nnc2n1,n,n,n,n,n[12.7 µM],n
SMILES,JMJD2A Tudor,BAZ2B block,L3MBTL1 block,Sfp inh,G9a block,HP1b binding inh
CC(=O)c1ccc(N=c2scc(C)n2C(C)C)cc1,u,u,x,n,44.7µM,n
CCc1ccc(-n2nc(C)c3c(C)cc(=O)n(CC(=O)N(CC)Cc4ccccc4)c32)cc1,n,n,x,x,n,n
C[C@H](CO)N1C[C@H](C)[C@@H](CN(C)Cc2ccc(-c3ccccc3)cc2)Oc2c(NC(=O)Nc3ccc4c(c3)OCO4)cccc2C1=O,u,x,n,x,x,n
CCOC(=O)c1c(C)n(C)c2ccc(OCC(O)CN3CCN(C)CC3)cc12 (centres undefined),n,n,n,n,u,n
N#C/C(=N\Nc1ccc([N+](=O)[O-])cc1)C(N)=S,28µM,14µM,x,45µM,x,35µM
CCC[C@@H]1CC(C(=O)NC(C2O[C@H](SC)C(OP(=O)(O)O)[C@H](O)[C@H]2O)[C@H](C)Cl)N(C)C1 (some centres undefined),x,x,x,n,x,x
COc1cccc(CNC(=O)C2CCCN(S(=O)(=O)c3cn(C)cn3)C2)c1 (centres undefined),n,n,x,x,n[12.7 µM],n

# Screens deposited in PubChem BioAssay by National Center for Advancing Translational Sciences (NCATS).
